Activity calls are given as the source filed them. No stated cut-off is given here; in the data, active means log2 fold change growth below about -1.8; inactive means the rest.
Test: anthelmintic activity against nematode growth – whole organism, log2 fold change (AID 1259336);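 further: growth scored by imaging after five days at 20 °C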
Settings: C. elegans growth, anthelmintic screen; active compounds read low
In the case of `CC(C)(C)C(O)C(Oc1ccc(-c2ccccc2)cc1)n1cncn1` (centres undefined), the log2 fold change growth is reported as -0.263 (inactive).
For `O=C1O[C@@H](CO)CN1c1cc(F)c(C2=CCN(Cc3ccccc3)CC2)c(F)c1`, the log2 fold change growth was 0.141 (inactive).
With `CC1(C)OB(O)c2ccc(C3=NO[C@](c4cc(Cl)c(F)c(Cl)c4)(C(F)(F)F)C3)cc21` the log2 fold change growth was -2.88 (inactive).
In the case of `Cc1cccc(C(=O)Nc2ccnc(N(C)C3CCN(CC(C)C)CC3)c2)c1`, the log2 fold change growth is reported as 0.418 (inactive).
With `CC1COC(Cn2cncn2)(c2ccc(Oc3ccc(Cl)cc3)cc2Cl)O1` (centres undefined) the log2 fold change growth was -0.72 (inactive).
In the case of `CO[C@@H]1CN(c2ccc(C#CC3(O)CN4CCC3CC4)c(Cc3ccccc3)n2)C[C@H]1O` (some centres undefined), the log2 fold change growth is reported as -0.086 (inactive).
In the case of `CCc1nn(C)c(C(=O)NCc2ccc(Oc3ccc(C)cc3)cc2)c1Cl`, the log2 fold change growth is reported as -10.9 (active).
For `CO/C=C(\C(=O)OC)c1ccccc1Oc1cc(Oc2ccccc2C#N)ncn1`, the log2 fold change growth was -0.352 (inactive).
For `Cc1cc(C2=NO[C@](c3cc(Cl)c(F)c(Cl)c3)(C(F)(F)F)C2)ccc1C(=O)NCc1ccc2c(c1)C(C)(C)OB2O`, the log2 fold change growth was -0.268 (inactive).
With `Cc1nn(C)c(C)c1NS(=O)(=O)c1c(Cl)cc(-c2ccnc(N3CCNCC3)c2)cc1Cl` the log2 fold change growth was -0.0922 (inactive).
In the case of `CO/N=C(/C(=O)OC)c1ccccc1CO/N=C(/C)c1cccc(C(F)(F)F)c1`, the log2 fold change growth is reported as -0.187 (inactive).
In the case of `O=C1O[C@@H](COc2ccon2)CN1c1cc(F)c(C2=CCN(Cc3ccccc3)CC2)c(F)c1`, the log2 fold change growth is reported as 0.114 (inactive).
With `Cc1nn(Cc2ccccc2)c(Cl)c1C(=O)NC1CCCCCC1` the log2 fold change growth was 0.0333 (inactive).
For `Nc1c2c(nc3sc4c(c13)CCCC4)CCCC2`, the log2 fold change growth was -0.177 (inactive).

Reference: PubChem BioAssay AID1259336 (Sattelle Laboratory, UCL Respiratory, Division of Medicine, …, 2017)
